# Reference: PubChem BioAssay AID1159580 (chemical genetic matrix, 2015)
# Out of some 5,500 compounds screened, about 2,000 (36%) were called active. Roughly 18% stayed inconclusive and do not appear here. Some of the results follow. Unmarked numbers belong to inactive results. Cut-off read from the data, not from the text of the source: active = normalized growth mostly below about 0.91 (no sharp cut-off); inconclusive = no clear call, values can overlap the other calls; inactive = mostly above about 0.92.
# Experiment: chemical genetic growth profiling, strain panel (AID 1159580);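 note: tested at 20 µM; growth read once vehicle control cultures reached saturation at 30 °C; 1 = growth at the plate median or of vehicle wells; lower values mean less growth of the strain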
# Details: S. cerevisiae deletion strains, growth OD
smiles,measurement,setting,value
CC(C)=CCc1c2c(c3occ(-c4ccc(O)cc4)c(=O)c3c1O)C=CC(C)(C)O2,normalized growth,"locus YJR043C, strain POL32, stronger effect = lower value",0.717 (active)
same,normalized growth,"locus YJR066W, strain TOR1, stronger effect = lower value",0.906
same,normalized growth,"locus YJR075W, strain HOC1, stronger effect = lower value",0.852 (active)
same,normalized growth,"locus YKL009W, strain mrt4, stronger effect = lower value",0.961
same,normalized growth,"locus YKL068W, stronger effect = lower value",1.01
same,normalized growth,"locus YKL085W, strain MDH1 (second series), stronger effect = lower value",1.02
same,normalized growth,"locus YKL085W, strain MDH1, stronger effect = lower value",1.02
same,normalized growth,"locus YKL160W, strain elf1, stronger effect = lower value",0.868 (active)
same,normalized growth,"locus YKL190W, strain CNB1, stronger effect = lower value",0.772 (active)
same,normalized growth,"locus YKR001C, strain vps1, stronger effect = lower value",0.927
same,normalized growth,"locus YKR026C, strain gcn3, stronger effect = lower value",1
same,normalized growth,"locus YKR091W, strain srl3, stronger effect = lower value",0.98
same,normalized growth,"locus YLL001W, strain dnm1, stronger effect = lower value",0.937
same,normalized growth,"locus YLL026W, stronger effect = lower value",0.915 (active)
same,normalized growth,"locus YLL041C, strain sdh2, stronger effect = lower value",0.982
same,normalized growth,"locus YLR027C, strain aat2, stronger effect = lower value",0.907 (active)
same,normalized growth,"locus YLR039C, strain RIC1, stronger effect = lower value",0.863
same,normalized growth,"locus YLR058C, strain SHM2, stronger effect = lower value",0.802 (active)
same,normalized growth,"locus YLR102C, strain apc9, stronger effect = lower value",1.05
same,normalized growth,"locus YLR113W, strain HOG1, stronger effect = lower value",0.965
same,normalized growth,"locus YLR221C, strain rsa3, stronger effect = lower value",0.858 (active)
same,normalized growth,"locus YLR258W, strain gsy2, stronger effect = lower value",0.926
same,normalized growth,"locus YLR262C, strain YPT6 (second series), stronger effect = lower value",0.881
same,normalized growth,"locus YLR268W, strain sec22, stronger effect = lower value",0.841 (active)
same,normalized growth,"locus YLR320W, strain mms22, stronger effect = lower value",0.863 (active)
same,normalized growth,"locus YLR342W, strain FKS1, stronger effect = lower value",0.775 (active)
same,normalized growth,"locus YLR357W, strain rsc2, stronger effect = lower value",0.814 (active)
same,normalized growth,"locus YLR370C, strain arc18, stronger effect = lower value",0.978
same,normalized growth,"locus YLR371W, strain rom2, stronger effect = lower value",0.806 (active)
same,normalized growth,"locus YLR384C, strain iki3, stronger effect = lower value",1
same,normalized growth,"locus YLR418C, strain cdc73, stronger effect = lower value",0.827 (active)
same,normalized growth,"locus YML016C, strain PPZ1, stronger effect = lower value",0.677 (active)
same,normalized growth,"locus YML032C, strain rad52, stronger effect = lower value",0.987
same,normalized growth,"locus YML120C, strain ndi1, stronger effect = lower value",0.99
same,normalized growth,"locus YML124C, strain tub3, stronger effect = lower value",0.994
same,normalized growth,"locus YMR058W, strain fet3, stronger effect = lower value",0.429 (active)
same,normalized growth,"locus YMR078C, strain ctf18, stronger effect = lower value",1.03
same,normalized growth,"locus YMR125W, strain sto1, stronger effect = lower value",1.07
same,normalized growth,"locus YMR129W, stronger effect = lower value",0.968
same,normalized growth,"locus YMR205C, strain PFK2, stronger effect = lower value",0.902
same,normalized growth,"locus YMR223W, strain ubp8, stronger effect = lower value",0.936
same,normalized growth,"locus YMR231W, strain pep5, stronger effect = lower value",0.948
same,normalized growth,"locus YMR307W, strain GAS1, stronger effect = lower value",0.724
same,normalized growth,"locus YNL067W, strain RPL9B, stronger effect = lower value",0.93
same,normalized growth,"locus YNL071W, strain lat1, stronger effect = lower value",0.943
same,normalized growth,"locus YNL128W, strain TEP1, stronger effect = lower value",0.643 (active)
same,normalized growth,"locus YNL153C, strain GIM3, stronger effect = lower value",0.835 (active)
same,normalized growth,"locus YNL183C, strain NPR1, stronger effect = lower value",0.908
same,normalized growth,"locus YNL209W, strain ssb2, stronger effect = lower value",0.51 (active)
same,normalized growth,"locus YNL233W, strain BNI4, stronger effect = lower value",0.787 (active)
same,normalized growth,"locus YNL248C, strain rpa49, stronger effect = lower value",0.951
same,normalized growth,"locus YNL250W, strain rad50, stronger effect = lower value",0.999
same,normalized growth,"locus YNL271C, strain bni1, stronger effect = lower value",1.01
same,normalized growth,"locus YNL298W, strain CLA4, stronger effect = lower value",0.991
same,normalized growth,"locus YNL307C, strain MCK1, stronger effect = lower value",0.957
same,normalized growth,"locus YNL322C, strain KRE1 (second series), stronger effect = lower value",1.05
same,normalized growth,"locus YNR049C, strain mso1, stronger effect = lower value",0.999
same,normalized growth,"locus YNR052C, strain pop2, stronger effect = lower value",1
same,normalized growth,"locus YOL006C, strain TOP1, stronger effect = lower value",0.389 (active)
same,normalized growth,"locus YOL012C, strain htz1",0.443
same,normalized growth,"locus YOL147C, strain pex11, stronger effect = lower value",1
same,normalized growth,"locus YOR001W, strain rrp6, stronger effect = lower value",0.988
same,normalized growth,"locus YOR061W, strain CKA2, stronger effect = lower value",0.733 (active)
same,normalized growth,"locus YOR069W, strain VPS5, stronger effect = lower value",0.87 (active)
same,normalized growth,"locus YOR070C, strain gyp1, stronger effect = lower value",0.812 (active)
same,normalized growth,"locus YOR080W, strain dia2, stronger effect = lower value",0.934
same,normalized growth,"locus YOR083W, strain WHI5, stronger effect = lower value",0.866 (active)
same,normalized growth,"locus YOR106W, strain vam3, stronger effect = lower value",0.634 (active)
same,normalized growth,"locus YOR136W, strain idh2, stronger effect = lower value",0.996
same,normalized growth,"locus YOR144C, strain elg1, stronger effect = lower value",1
same,normalized growth,"locus YOR184W, strain ser1, stronger effect = lower value",0.869 (active)
same,normalized growth,"locus YOR231W, strain MKK1, stronger effect = lower value",0.991
same,normalized growth,"locus YOR265W, strain rbl2, stronger effect = lower value",0.888 (active)
same,normalized growth,"locus YOR270C, strain vph1, stronger effect = lower value",0.849
same,normalized growth,"locus YOR290C, strain snf2, stronger effect = lower value",1
same,normalized growth,"locus YOR316C, strain cot1, stronger effect = lower value",0.988
same,normalized growth,"locus YPL051W, strain arl3, stronger effect = lower value",0.658 (active)
same,normalized growth,"locus YPL078C, strain atp4, stronger effect = lower value",0.985
same,normalized growth,"locus YPL106C, strain sse1, stronger effect = lower value",0.793 (active)
same,normalized growth,"locus YPL240C, strain hsp82, stronger effect = lower value",0.957
same,normalized growth,"locus YPL241C, strain CIN2, stronger effect = lower value",0.936
same,normalized growth,"locus YPL256C, strain CLN2, stronger effect = lower value",1
same,normalized growth,"locus YPR119W, strain clb2, stronger effect = lower value",1.02
same,normalized growth,"locus YPR141C, strain kar3, stronger effect = lower value",1.01
same,normalized growth,"locus YPR163C, strain tif3, stronger effect = lower value",0.979
same,normalized growth,"locus YPR167C, strain met16, stronger effect = lower value",0.913 (active)
same,normalized growth,"strain wtn01, stronger effect = lower value",0.811 (active)
